This passage reports composite z-score results from PubChem BioAssay.

In the test the target is Torsin-1A (Homo sapiens) (UniProt O14656). As to the kind of experiment: small-molecule binders of mutant TOR1A in lysate, primary screen, cell lysate, small-molecule microarray, COS7 lysate, 635/667 nm fluorescence (AID 1150).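 Also: score pools 667 nm emission and signal to noise measuring lysate protein binding.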 The following applies: COS7 hTOR1A mutant lysate, 635 nm fluorescence, higher = more signal.
Torsin-1A (Homo sapiens), sequence (O14656 whole entry, looked up): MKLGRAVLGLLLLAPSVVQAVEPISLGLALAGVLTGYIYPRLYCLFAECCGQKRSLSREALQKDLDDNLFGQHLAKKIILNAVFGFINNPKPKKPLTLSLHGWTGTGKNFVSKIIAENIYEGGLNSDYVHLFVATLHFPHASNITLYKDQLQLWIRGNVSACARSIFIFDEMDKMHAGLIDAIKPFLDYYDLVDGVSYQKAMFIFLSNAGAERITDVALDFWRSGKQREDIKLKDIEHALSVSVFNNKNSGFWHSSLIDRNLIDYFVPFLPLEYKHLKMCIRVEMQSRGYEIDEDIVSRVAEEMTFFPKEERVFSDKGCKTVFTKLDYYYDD
Turning to `COc1cc2c(cc1O)C(c1cccs1)N(Cc1cc3c(cc1Br)OCO3)CC2` (stereo not given), the composite z-score was found to be 1.16.

`CCC#CCN(Cc1ccccc1Br)[C@H](/C=C/C1CC1)[C@@H](O)Cc1ccccc1` gave a composite z-score of 0.0257. Next, `COC(=O)[C@@]1(Cc2ccccc2)[C@H]2c3cc(C(=O)N4CCCC4)n(CCc4ccccn4)c3C[C@H]2CN1C(=O)c1ccccc1`: 1.4; `CCCCC(CC)C(O)C1C=CC2C(=O)N(c3ccccc3)C(=O)C2N1Nc1ccccc1F` (stereo not given): 0.663.

For the compound `[N-]=[N+]=Nc1ccccc1[C@@H]1OC(c2ccc(OCCCO)cc2)=N[C@]1(Cc1ccccc1)C(=O)N1CCCCC1`, the composite z-score was determined as 1.37. The figure for `CC1CC/C=C\[C@H]2OC34C=CCN(C(C)C)C(=O)[C@H]3N(CCO)C(=O)[C@@H]4C2C(=O)O1` (stereo not given in full) is -1.17. The figure for `CCOC(=O)C1=C[C@@H](C(C)(C)C)N(S(=O)(=O)c2ccc(C)cc2)[C@H]1c1cccc2ccccc12` is 0.406.

In turn, `CC(C)[Si]1(C(C)C)OCc2cc(-c3ccc(-c4ccc(Cl)c(Cl)c4)o3)nc(-c3ccccc3)c21` displayed a composite z-score of -1.15. In the case of `CCCCCCc1nc(Cc2cc(OC)c(OC)c(OC)c2)cc2c1[Si](C(C)C)(C(C)C)OC2`, the composite z-score was -0.282.

With `C=CC[C@@H](OC(=O)Nc1ccc(SC)cc1)c1ccc(O)c(F)c1`, the composite z-score amounted to 0.163. `Cc1ccc(NN2C(C(O)c3c(F)cccc3Cl)C=CC3C(=O)N(C4CCCCC4)C(=O)C32)cc1` (stereo not given) gave a composite z-score of 0.448. The figure for `COc1ccc([Si](C)(C)[C@@H]2[C@@H](CC(=O)N(CCO)Cc3ccccc3)O[C@]3(C(=O)N(Cc4cccc(N5CCCCC5=O)c4)c4ccccc43)[C@H]2C)cc1` is 0.706; for `NC(=O)[C@H]1[C@@H]2C(=O)O[C@@H](c3ccccc3)[C@@H](c3ccccc3)N2[C@@H](c2ccc(OCCO)cc2)[C@]12C(=O)Nc1ccc(C#CCCO)cc12` it is 0.331.

In the case of `COc1cc(C(O)C2C=CC3C(=O)N(C)C(=O)C3N2Nc2ccccc2)cc(OC)c1OC` (stereo not given), the composite z-score turned out to be 1.17. `C#Cc1cc2ccccc2oc1=O` gave a composite z-score of -0.539. `CC(=O)NCCCC[C@@H]1NC(=O)[C@@H]2C[C@H](C(=O)NCCCCCN)[C@H](c3cccc(OCCO)c3)N2C1=O` yielded a composite z-score of -0.0879.

Compound `COc1ccc(CCNC(=O)[C@@]2(c3ccc([N+](=O)[O-])cc3)CC(=O)N(C3CCCCC3)[C@@H]2c2ccc(CO)cc2)cc1` yielded a composite z-score of 0.56. Next, `NCCCCCNC(=O)[C@@H]1C[C@@H]2C(=O)N[C@@H](CCCCN)C(=O)N2[C@@H]1c1ccc(O)cc1`: 1.59; `NCCCCCNC(=O)[C@H]1C[C@H]2C(=O)N3CCC[C@H]3C(=O)N2[C@H]1c1cccc(OCCO)c1`: 0.264. Next, `COCCOC(=O)N1C(=O)[C@@]2(c3cc(C#CCCO)ccc31)[C@H](c1ccc(OCCO)cc1)N1[C@H](c3ccccc3)[C@H](c3ccccc3)OC(=O)[C@H]1[C@@H]2C(=O)Nc1nc2ccccc2s1`: 0.0474; `COC(=O)C1=CC(CCCO)=CC(c2cccs2)N(C)C=C1C(=O)OC` (stereo not given): 1.04.

Consider `COCCOC(=O)N1C(=O)[C@@]2(c3cc(C#CC4(O)CCCCCC4)ccc31)[C@H](c1ccc(O)cc1)N1[C@H](c3ccccc3)[C@H](c3ccccc3)OC(=O)[C@H]1[C@@H]2C(=O)N1CCN(c2ncccn2)CC1`, for which the composite z-score amounted to 0.813. Next, `COc1ccc([Si](C)(C)[C@@H]2[C@@H](CCO)O[C@]3(C(=O)N(Cc4cccc(NC(=O)[C@H](C)O)c4)c4ccccc43)[C@H]2C)cc1`: 0.97; `Cc1ccc(S[C@]2(C(=O)O)CC(=O)N(C3CCCCC3)[C@@H]2c2ccc(CO)cc2I)cc1`: 0.919. Next, `O=C1C[C@]2(c3ccc([N+](=O)[O-])cc3)C(=O)N(C3CC3)c3cc(CO)ccc3[C@H]2N1CC12CC3CC(CC(C3)C1)C2`: 0.228; `COCCCNC(=O)[C@@]1(Sc2ccc(C)cc2)CC(=O)N(C2Cc3ccccc3C2)[C@@H]1c1ccc(CO)cc1`: -1.35; `O=C1OCCC=C[C@H]2OC34C=CCN(c5ccc6ccccc6c5)C(=O)[C@H]3N(CCCO)C(=O)[C@@H]4C12` (stereo not given in full): -1.79. Next, `COC(=O)[C@@]1(Cc2ccc(F)cc2)[C@H]2c3cc(C(=O)N(C)C)n(CCc4ccc(OC)c(Br)c4)c3C[C@H]2CN1C(=O)c1ccccc1`: 0.741. As to `[N-]=[N+]=Nc1ccccc1C[C@@]1(C(N)=O)N=C(c2ccc(OCCCO)cc2)O[C@@H]1c1ccccc1N=[N+]=[N-]`, the composite z-score turned out to be 0.789.

Compound `O=C(NCc1ccc(F)cc1)[C@H]1C[C@H]2C(=O)NCC(=O)N2[C@H]1c1ccc(O)cc1` had a composite z-score of 1.82.

`C=CCNC(=O)[C@@H]1[C@H]2C(=O)O[C@H](c3ccccc3)[C@H](c3ccccc3)N2[C@H](c2ccccc2OCCO)[C@@]12C(=O)Nc1ccc(C#CCCO)cc12` had a composite z-score of 0.527. `CCOC(=O)C[C@H]1[C@H](OC(=O)Cc2ccc3c(c2)OCO3)[C@@H](NC(=O)C2CCCCC2)c2cc(OCCCO)ccc2N1C(=O)c1ccccc1` registered a composite z-score of 0.0914. `COc1ccc([Si](C)(C)[C@@H]2[C@@H](CCO)O[C@]3(C(=O)N(Cc4ccccc4)c4ccc(N5CCOC5=O)cc43)[C@H]2C)cc1` showed a composite z-score of 0.817. Next, `C=C(/C(=C/C[C@H](OC(C)=O)c1ccc(CO)o1)c1cnc2ccccc2c1)C(C)C`: 0.269; `CCCCCCCCCCC(O)C1C=CC2C(=O)N(c3ccccc3)C(=O)C2N1Nc1ccc(C#N)cc1` (stereo not given): 0.646.
